PubChem BioAssay (NCATS)
Records with an inconclusive call do not appear. Where a call stands in place of a potency, no number is given. Values without a mark were called inactive. Active and inactive are the calls of the source. Calls follow the shape of the dose curve; as a rule, active = well fitted cell-killing curve with a large enough effect; inconclusive = small, poorly fitted or top-dose-only effect, or effect the other way; inactive = flat fitted curve, though single readings scatter.

Key:
Assay in all cases: Primary qHTS to identify gynecologic anti-cancer compounds using libraries of approved drugs and bioactive compounds (AID 1345084); also: nearly all actives have a fitted effect of over 55% in size
Conditions in all cases: Gynecologic cancer cell panel viability, ATPlite luminescence, 48 h; series mostly up to 57.5 µM
JEG-3 = tested on: JEG-3
Summary of the method: (§1)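 Cells, 1,000 per well, were allowed to settle for 16 h at 37 C before compound addition. Five concentrations were tested for 48 h, and viability was read by ATPlite luminescence after 15 min at room temperature.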

OV90 = tested on: OV90
Summary of the method: as §1

PA-1 = tested on: PA-1
Summary of the method: as §1

SKOV3 = tested on: SKOV3
Summary of the method: as §1

Tov-21-G = tested on: Tov-21-G
Summary of the method: as §1

Tov112D = tested on: Tov112D
Summary of the method: as §1
Potency is read from the fitted curve at half-maximal effect.

SMILES | Potency (JEG-3) | Potency (OV90) | Potency (PA-1) | Potency (SKOV3) | Potency (Tov-21-G) | Potency (Tov112D) | activity change, negative = cytotoxicity (JEG-3) | activity change, negative = cytotoxicity (OV90) | activity change, negative = cytotoxicity (PA-1) | activity change, negative = cytotoxicity (SKOV3) | activity change, negative = cytotoxicity (Tov-21-G) | activity change, negative = cytotoxicity (Tov112D)
CC(C)[C@H]1CC[C@@]2(O)COC(=O)[C@H]2[C@@H]1/C=C(\CO)C(=O)O | inactive | inactive | inactive | inactive | inactive | inactive |  |  |  |  |  | 
Cc1oc2ccccc2c1CNC(=O)NCc1cccs1 | inactive | inactive | inactive | inactive | inactive | inactive |  |  |  |  |  | 
CCOC(=O)c1cc(C#N)c(N2CCC(C(=O)NS(=O)(=O)Cc3ccccc3)CC2)nc1C | inactive | inactive | inactive | inactive | inactive | inactive |  |  |  |  |  | 
C=CC(C)(O)CC/C=C(\C)C(=O)OC1C(O)C(CO)OC(OC(=O)C23CCC(C)(C)CC2C2=CCC4C5(C)CCC(OC6OC(COC7OCC(OC(C)=O)C(O)C7OC7OC(COC(C)=O)C(O)C(O)C7O)C(O)C(O)C6O)C(C)(C)C5CCC4(C)C2(C)C(O)C3O)C1OC1OCC(OC2OCC(O)C(OC3OCC(O)C(O)C3O)C2O)C(O)C1O (stereo not given) |  |  |  |  |  |  | -3.21% [at 6.55 µM] | -14.1% [at 6.55 µM] | -0.479% [at 6.55 µM] | 20.9% [at 6.55 µM] | 0.14% [at 6.55 µM] | -2.19% [at 6.55 µM]
O=C(CN1C(=O)C2(CCCC2)NCC1c1cc(F)cc(F)c1)Nc1ccc2c(c1)CC1(C2)C(=O)Nc2ncccc21 (stereo not given) | inactive | inactive | inactive | inactive | inactive | inactive |  |  |  |  |  | 
COC(=O)N[C@H](C(=O)N1[C@@H]2CC[C@@H](C2)[C@H]1c1nc2ccc(-c3ccc4c(c3)C(F)(F)c3cc(-c5cnc([C@@H]6CCC7(CC7)N6C(=O)[C@@H](NC(=O)OC)C(C)C)[nH]5)ccc3-4)cc2[nH]1)C(C)C | inactive | inactive | inactive | inactive | inactive | inactive |  |  |  |  |  | 
CC1(c2nc3c(C(N)=O)cccc3[nH]2)CCCN1 (stereo not given) | inactive | inactive | inactive | inactive | inactive | inactive |  |  |  |  |  | 
OCc1ccc(O[C@@H]2O[C@H](CO)[C@@H](O)[C@H](O)[C@H]2O)cc1 | inactive | inactive | inactive | inactive | inactive | inactive |  |  |  |  |  | 
CC(C)S(=O)(=O)N[C@H]1CCOC[C@@H]1c1ccc(-c2ccc(C#N)s2)cc1 | inactive | inactive | inactive | inactive | inactive | inactive |  |  |  |  |  | 
CCC(C)C(=O)O[C@H]1CCC=C2C=C[C@H](C)[C@H](CC[C@@H](O)C[C@@H](O)CC(=O)O)[C@H]21 (stereo not given in full) | inactive | inactive | inactive | inactive | inactive | inactive |  |  |  |  |  | 
CC1CC[C@]2(C(=O)O)CC[C@]3(C(=O)O)C(=CCC4[C@@]5(C)CC[C@H](O[C@@H]6O[C@H](CO)[C@@H](O)[C@H](O)[C@H]6O)C(C)(C)C5CC[C@]43C)C2C1C (stereo not given in full) | inactive | inactive | inactive | inactive | inactive | inactive |  |  |  |  |  | 
C=CC1C(OC2OC(CO)C(O)C(O)C2O)OC=C2C(=O)N3C(C(=O)O)Cc4c([nH]c5ccccc45)C3CC21 (stereo not given) | inactive | inactive | inactive | inactive | inactive | inactive |  |  |  |  |  | 
C/C1=C\C[C@]2(C)C(=O)C(O)=C([C@H](C)CO)[C@H]2C/C=C(\C)[C@@H](O)CC/C(C)=C/CC1 | inactive | inactive | inactive | inactive | inactive | inactive |  |  |  |  |  | 
CC1(C)CC[C@]2(C(=O)O[C@@H]3O[C@H](CO[C@@H]4O[C@H](CO)[C@@H](O)[C@H](O)[C@H]4O[C@@H]4O[C@H](CO)[C@@H](O)[C@H](O)[C@H]4O)[C@@H](O)[C@H](O[C@@H]4O[C@H](CO)[C@@H](O)[C@H](O)[C@H]4O)[C@H]3O)CC[C@]3(C)C(=CCC4[C@@]5(C)CC[C@@H](O)[C@@](C)(C(=O)O[C@@H]6O[C@H](CO)[C@@H](O)[C@H](O)[C@H]6O)C5CC[C@]43C)[C@@H]2C1 (stereo not given in full) |  |  |  |  |  |  | -0.894% [at 6.55 µM] | -0.699% [at 6.55 µM] | 5.56% [at 6.55 µM] | -6.61% [at 6.55 µM] | -1.95% [at 6.55 µM] | -1.22% [at 6.55 µM]
C=C[C@H]1[C@H](O[C@@H]2O[C@H](CO)[C@@H](O)[C@H](O)[C@H]2O)OC=C(C(=O)OC)[C@H]1C/C=C(/C=O)[C@@H]1C(C(=O)OC)=CO[C@@H](O[C@@H]2O[C@H](CO)[C@@H](O)[C@H](O)[C@H]2O)[C@@H]1C=C | inactive | inactive | inactive | inactive | inactive | inactive |  |  |  |  |  | 
C=CC(C)(C)c1[nH]c2cc3c(cc2c1CC1NC(=O)C2CCCN2C1=O)C=CC(C)(C)O3 (stereo not given) | inactive | inactive | inactive | inactive | inactive | inactive |  |  |  |  |  | 
C[C@@H]1O[C@@H](O[C@H]2[C@H](O)[C@@H](O)[C@H](OC3CCC4(C)C5CCC(C)(C(CO)OC6OC(CO)C(O)C(O)C6O)CC5=CCC4C3(C)C)O[C@@H]2CO)[C@H](O)[C@H](O)[C@H]1O (stereo not given in full) | inactive | inactive | inactive | inactive | inactive | inactive |  |  |  |  |  | 
O=C(O)c1cc(I)ccc1NC(=O)[C@H](Cc1ccccc1)NCc1ccccc1 | inactive | inactive | inactive | inactive | inactive | inactive |  |  |  |  |  | 

SMILES | Potency (JEG-3) | Potency (OV90) | Potency (PA-1) | Potency (SKOV3) | Potency (Tov-21-G) | Potency (Tov112D) | activity change, negative = cytotoxicity (JEG-3) | activity change, negative = cytotoxicity (OV90) | activity change, negative = cytotoxicity (PA-1) | activity change, negative = cytotoxicity (SKOV3) | activity change, negative = cytotoxicity (Tov-21-G) | activity change, negative = cytotoxicity (Tov112D)
COc1ccc(/C=C/C(=O)O[C@H]2[C@H](O[C@H]3[C@@H]4C=CO[C@@H](O[C@@H]5O[C@H](CO)[C@@H](O)[C@H](O)[C@H]5O)[C@@H]4[C@@]4(CO)O[C@@H]34)O[C@@H](C)[C@H](O)[C@H]2OC(C)=O)cc1 | inactive | inactive | inactive | inactive | inactive | inactive |  |  |  |  |  | 
CC1=C2C3OC(=O)C(C)C3(O)CCC2(C)CCC1O (stereo not given) | inactive | inactive | inactive | inactive | inactive | inactive |  |  |  |  |  | 
O=C(CCc1ccccc1)N1CCC(O)(Cn2cnc3cc(Cl)ccc3c2=O)CC1 | inactive | inactive | inactive | inactive | inactive | inactive |  |  |  |  |  | 
O=C(O)c1cc(-c2c(-c3ccccc3)nn3ccccc23)n[nH]c1=O | inactive | inactive | inactive | inactive | inactive | inactive |  |  |  |  |  | 
O=C(Nc1ccc(S(=O)(=O)Nc2nccs2)cc1)C(c1ccccc1)c1ccccc1 | inactive | inactive | inactive | inactive | inactive | inactive |  |  |  |  |  | 
CC1=C2C[C@H]3O[C@@]3(C)CCC3O[C@@]3(C)C[C@@]2(O)OC1=O (stereo not given in full) | inactive | inactive | inactive | inactive | inactive | inactive |  |  |  |  |  | 
COc1ccc(-c2c(-c3cc(C(=O)O)ccn3)ncn2C)cc1 | inactive | inactive | inactive | inactive | inactive | inactive |  |  |  |  |  | 
O=C(CO)[C@@H](O)[C@H](O[C@@H]1O[C@H](CO)[C@H](O)[C@H](O)[C@H]1O)[C@H](O)CO | inactive | inactive | inactive | inactive | inactive | inactive |  |  |  |  |  | 
C[S+](CC[C@H](N)C(=O)[O-])C[C@H]1O[C@@H](n2cnc3c(N)ncnc32)[C@H](O)[C@@H]1O (stereo not given in full) | inactive | inactive | inactive | inactive | inactive | inactive |  |  |  |  |  | 
COC(=O)C1=COC(O[C@@H]2O[C@H](CO)[C@@H](O)[C@H](O)[C@H]2O)[C@H]2[C@@H]1[C@H](OC(=O)CCc1ccc(O)cc1)C[C@]2(C)O (stereo not given in full) | inactive | inactive | inactive | inactive | inactive | inactive |  |  |  |  |  | 
Cc1cc(Nc2ccc(NC(=O)c3ccc(Nc4ccnc5ccccc45)cc3)cc2)nc(N)n1 | 28.2 µM (active) | 3.98 µM (active) | 20 µM (active) | 3.98 µM (active) | 10 µM (active) | 25.1 µM (active) |  |  |  |  |  | 
CS(=O)(=O)N(CC(=O)NCC1CC1)c1cc(C(F)(F)F)ccc1Cl | inactive | inactive | inactive | inactive | inactive | inactive |  |  |  |  |  | 
O=[N+]([O-])c1cn2c(n1)OCC(OCc1ccc(OC(F)(F)F)cc1)C2 (stereo not given) | inactive | inactive | inactive | inactive | inactive | inactive |  |  |  |  |  | 
C=C(C)C1Cc2cc(C(=O)OC3OC(CO)C(O)C(O)C3O)ccc2O1 (stereo not given) | inactive | inactive | inactive | inactive | inactive | inactive |  |  |  |  |  | 
C[C@H](N)C(=O)N[C@@H](Cc1ccc(O)cc1)C(=O)N1CCC[C@H]1C(=O)NCC(=O)N[C@@H](CCCCN)C(=O)N[C@@H](Cc1ccccc1)C(N)=O |  |  |  |  |  |  | 1.3% [at 11.6 µM] | 1.27% [at 11.6 µM] | 3.5% [at 11.6 µM] | 32.3% [at 11.6 µM] | 1.95% [at 11.6 µM] | 5.22% [at 11.6 µM]
C=C(C(=O)O)C1CC(O)C2(C)CCCC(=C)C2C1 (stereo not given) | inactive | inactive | inactive | inactive | inactive | inactive |  |  |  |  |  | 
COc1cc(O)c([C@@H](CC(=O)N2CC(C)CC(C)C2)c2ccc3c(c2)OCO3)c(OC)c1 (stereo not given in full) | inactive | inactive | inactive | inactive | inactive | inactive |  |  |  |  |  | 
